Experimental data published in PubChem BioAssay.

tested on: glycogen synthase kinase-3 (GSK3A per assay name; protocol says GSK3B); test: compounds binding glycogen synthase kinase-3 – biochemical, small-molecule microarray, 635 nm fluorescence, GSK3A, primary screen (AID 1103); conditions: fluorescence 635 nm, higher = more signal; also: the record names both GSK3A and GSK3B

| Structure (SMILES) | composite z-score |
| --- | --- |
| CO[C@H]1COC(=O)[C@@H](C)COC(=O)[C@H](Cc2ccccc2)NC(=O)CC=C[C@H]1C | 0.0364 |
| C=CCC(OC(C)=O)[C@@H]1[C@@H](N(Cc2cccc3ccccc23)C(=O)c2ccc(C)cc2)c2cc(OCCCO)ccc2N1C(=O)c1ccc(-c2ccccc2)cc1 (some centres not stated) | 0.0243 |
| CC(C)[C@H]1NC(=O)[C@@]23C(=O)N[C@@H](Cc4ccccc4)C2[C@H](C)[C@@]2(C)O[C@H]2C3/C=C/C/C=C\CNC(=O)[C@H](C)NC1=O (some centres not stated) | -1.37 |
| CO[C@H]1COC(=O)[C@@H](Cc2ccccc2)NC(=O)[C@@H](C)COC(=O)CC=C[C@@H]1C | -0.0524 |
| CN1CCC(CCCO)=CC1C1CC1 (configuration not stated) | 0.348 |
| CC(C)[Si]1(C(C)C)OCc2cc(C3CC3)nc(-c3ccccc3)c21 | -1.24 |
| O=C1c2ccccc2[C@](Cc2ccccc2I)(C(=O)O)[C@H](c2ccc(CO)cc2)N1C1CCCCC1 | 1.28 |
| C[C@@H]1NC(=O)CC=C[C@@H](C)[C@@H]2C=C[C@H](O)[C@@H](COC(=O)[C@H](C)NC(=O)CC=C[C@@H](C)[C@@H]3C=C[C@H](O)[C@@H](COC1=O)O3)O2 | 0.217 |
| C=CCc1cccc([C@@H]2[C@@H](C)CC[C@H]3C(=O)N4[C@H](c5cccc(CC=C)c5)[C@@H](C)CC[C@H]4C(=O)N23)c1 | 0.365 |
| C=CC[C@@]12N=C(c3ccc(OCCCO)cc3)O[C@@H]1c1ccccc1CN(Cc1ccccc1)C2=O | 1.28 |
| COc1ccc([C@H]2C[C@H]3C(Br)=C[C@]2(OC)C(=O)[C@]32CO2)cc1 | 0.083 |
| C=CCOC(=O)[C@@H]1[C@H]2C(=O)O[C@H](c3ccccc3)[C@H](c3ccccc3)N2[C@H](c2ccc(OCCOC(=O)[C@H]3C[C@H]4C(=O)N5CCC[C@H]5C(=O)N4[C@H]3c3ccc(O)cc3)cc2)[C@@]12C(=O)Nc1ccccc12 | 1.18 |
